Common to all, as to assay: PBM binding z-score (relative to random genomic background probes); higher = stronger binding; sequences stand for … in GC…GCGATTGACAGCGTAGAATGAAGG
The subject of test [1] is FXR:RXRa (NR concentration 270 nM, RXRa partner concentration 90 nM). Summed up:
(§1)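 Scanned fluorescence from custom Agilent 4×180K protein-binding microarrays was regression-normalized. Binding z-scores use random background probes as reference. Ligand-free nuclear receptor dimers were incubated on the arrays for 1 h and detected with antibodies against each partner (one per run).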

For test [2], the system named is LXRa:RXRa (NR concentration 270 nM, RXRa partner concentration 90 nM). An outline of the steps:
as §1

Test [3] deals with LXRa homodimer (NR concentration 270 nM). An outline of the steps: as §1
For test [4], the system named is LXRb:RXRa (NR concentration 270 nM, RXRa partner concentration 90 nM). Summed up:
as §1

Test [5] concerns LXRb homodimer (NR concentration 270 nM). Summed up:
as §1

Test [6] concerns PPARa:RXRa (NR concentration 270 nM, RXRa partner concentration 90 nM). An outline of the steps:
as §1

Test [7] relates to PPARg:RXRa (NR concentration 180 nM, RXRa partner concentration 90 nM). Summed up: as §1
In test [8] the test system is PPARg:RXRa 270nM:90nM, anti-RXR (NR concentration 270 nM, RXRa partner concentration 90 nM). Summed up:
as §1

Test [9] has as its system PPARg:RXRa 30nM:10nM, anti-RXR (NR concentration 30 nM, RXRa partner concentration 10 nM). Summed up: as §1
For test [10], the system named is PPARg:RXRa 90nM:30nM, anti-RXR (NR concentration 90 nM, RXRa partner concentration 30 nM). Summed up: as §1

For the sequence CAAACTAGGTCACAGGAAGGTCAAAGTCCGCATG, the PBM binding z-score in test [1] is 5.68; in test [2], 6.01; in test [3], 4.15; in [4] it was 4.78; in test [5], 1.18; in [6] it was 6.19. The PBM binding z-score in [7] was determined as 9.73; in test [8], 7.57; in [9], 5.77; in test [10] it was 7.73.

CGAACTCGGTCAAGGACAGTGAATCTCCGCACGC: the PBM binding z-score in test [1] was 0.923; in test [2], 0.427; in test [3], -0.214; in test [4], -0.232; in test [5] it was -0.75; in test [6] it was 0.927. For the same sequence, the PBM binding z-score was 0.826 in test [7], 0.618 in test [8], -0.54 in [9] and -0.129 in [10].

As to CGTCCAAGGTCAATGCTAGGTCGGTGAAAGCATT, the PBM binding z-score in test [1] worked out at 5.99; in [2], 4.42; in test [3] it was 0.539; in test [4], 3.19; in [5], 0.14; in [6], 4.79. For the same sequence, the PBM binding z-score in test [7] was 3.29; in [8] it was 4.06; in test [9], 1.09; in test [10], 2.58.

For the sequence TAAGACAGGTGAAGGTAACTCAGGTACGCAGTCG, the PBM binding z-score in test [1] was 0.669; in test [2], 1.42; in test [3], 0.116; in test [4], 0.904; in test [5], 1.51; in test [6] it was 0.916. In addition, the PBM binding z-score came out at 1.01 in test [7], 1.38 in test [8], 1.67 in test [9] and 1.57 in test [10].

AGAATGAGGTTAAGATCCGGGAAACAGAATACAT: the PBM binding z-score was 2.5 in [1]; 1.75 in test [2]; -0.0766 in test [3]; 1.58 in [4]; -0.277 in [5]; 3.26 in [6]. Further, the PBM binding z-score came out at 2.03 in test [7], 1.97 in test [8], 0.812 in [9] and 1.72 in [10].

Turning to TCTTGTAGATCAAGCAGGTTAATAAAGCCTGAGT, the PBM binding z-score in [1] was 0.189; in test [2], 0.118; in [3] it was -0.263; in test [4] it was 0.262; in [5], -0.449; in test [6], 0.639. Moreover, the PBM binding z-score was -0.267 in test [7], 0.922 in test [8], 2.43 in test [9] and 1.6 in [10].

TGTCAAACTTCAAAGGTAACGTAAGTATCCACAC: the PBM binding z-score was 0.417 in test [1]; 0.363 in test [2]; -0.174 in test [3]; 0.695 in test [4]; 0.266 in test [5]; 0.877 in test [6]. For the same sequence, the PBM binding z-score in test [7] was 0.587; in test [8], 0.784; in [9] it was 0.906; in test [10], 0.841.

For GCGACTGGGGCAAAGCAGGTTACCACAAGGTTGG, the PBM binding z-score in test [1] is 0.61; in test [2], -0.0445; in test [3], -0.447; in [4], 0.204; in [5], -1.07; in test [6], 1.14. Also, the PBM binding z-score in test [7] is 1.35; in test [8], 1.34; in [9], -0.386; in test [10], 0.797.

As for GCCAGTTGGTCAGTAAAAGGTCACACACCGGTCG, the PBM binding z-score in test [1] was 3.07; in test [2] it was 4.03; in [3], 4.4; in test [4], 3.89; in [5] it was -0.0245; in test [6] it was 4.36. Moreover, the PBM binding z-score in test [7] turned out to be 2.75; in test [8], 4.34; in test [9], 1.84; in test [10], 3.62.

As to TCTATTAGTAGATTAGGGCAACCGAAACAGCGGA, the PBM binding z-score in test [1] is 0.325; in test [2], 0.084; in test [3], -0.337; in [4] it was 0.176; in test [5], 0.298; in test [6], 0.659. The PBM binding z-score stood at 0.254 in test [7], 1.64 in [8], 3.45 in [9] and 2.5 in test [10].

Turning to CCGACAGGGGCATAAGGTTACCATAAGCCAGCCC, the PBM binding z-score in test [1] is 0.857; in [2], 2.05; in [3], -0.0589; in [4] it was 1.1; in [5], -1.11; in test [6], 1.9. The PBM binding z-score in [7] is 1.11; in test [8], 0.825; in test [9] it was -0.159; in test [10], 0.389.

As for CCTACCGGGCCATCAGGTCATTGATATCAACGTT, the PBM binding z-score in [1] came to 1.4; in [2], 1.26; in [3], 1.91; in [4] it was 1.66; in test [5], 0.209; in test [6], 1.93. The PBM binding z-score is 0.875 in test [7], 1.59 in test [8], -0.00582 in test [9] and 1.09 in [10].

These data come from the supplement of paper PMC6555819.
